Assay outcomes as filed in PubChem.
Sampled rows, rich in hits. Any-hit rate of the full collection: about 0.84%.
PPARg SRC-3 ag: agonists of human PPARgamma SRC-3 coactivator recruitment. biochemical PPARgamma/SRC-3 coactivator recruitment assay. activation, % at 8 µM. hit rate 0.26% among 200,000; in the data active = activation above about 23%;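 also: 0% = DMSO and 100% = reference agonist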
Target sequence (P37231 whole entry, looked up): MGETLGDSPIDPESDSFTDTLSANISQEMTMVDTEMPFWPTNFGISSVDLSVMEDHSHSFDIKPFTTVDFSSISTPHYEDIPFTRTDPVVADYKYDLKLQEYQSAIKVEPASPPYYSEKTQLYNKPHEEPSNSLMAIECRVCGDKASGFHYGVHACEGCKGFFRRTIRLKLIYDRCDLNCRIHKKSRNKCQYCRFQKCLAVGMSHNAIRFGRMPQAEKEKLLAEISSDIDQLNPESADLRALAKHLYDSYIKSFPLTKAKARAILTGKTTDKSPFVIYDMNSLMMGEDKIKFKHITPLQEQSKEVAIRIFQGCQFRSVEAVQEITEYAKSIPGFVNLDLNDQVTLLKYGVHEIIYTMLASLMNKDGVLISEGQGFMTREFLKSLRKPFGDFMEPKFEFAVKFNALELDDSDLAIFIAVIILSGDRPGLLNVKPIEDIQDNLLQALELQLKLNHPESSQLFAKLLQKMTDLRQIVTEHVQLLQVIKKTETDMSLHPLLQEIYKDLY
TR-FRET SRC-2 ct: TR-FRET artefact, counter-screen to PPARgamma/SRC-2 agonist assay. TR-FRET ratio at 8 µM. AID 1049. hits give high values. hit rate 0.4% among 200,000; in the data active = TR-FRET ratio above about 2000
SRC1 TRFRET art: TR-FRET artefact, counter-screen to PPARgamma/SRC-1 agonist assay; TR-FRET ratio at 8 µM; AID 1051; hit rate 0.34% among 99,000; TR-FRET detection artefact counter-screen, emission ratio; hits give high values; in the data active = TR-FRET ratio above about 2300
SRC3 TRFRET art: TR-FRET artefact, counter-screen to PPARgamma/SRC-3 agonist assay | PPARgamma/SRC-3 format; hits give high values | TR-FRET ratio at 8 µM | hit rate 0.39% among 99,000 | AID 1048; in the data active = TR-FRET ratio above about 2000
PPARg SRC2 recr: agonists of SRC-2 recruitment by human PPARgamma | P37231 | PPARgamma LBD-SRC-2 recruitment, biochemical | activation, % at 8 µM | hit rate 0.34% among 200,000 | AID 1032;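 also: 0% = vehicle and 100% = reference agonist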
PPARg SRC-1 ag: agonists of human PPARgamma SRC-1 coactivator recruitment. P37231. activation, % at 8 µM. AID 631. hit rate 0.41% among 200,000. PPARgamma-SRC-1 coactivator recruitment biochemical assay; in the data active = activation above about 19%;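 also: 0% = DMSO and 100% = reference agonist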
PPARg SRC2 ag: human PPARgamma SRC-2 recruitment agonism, confirmation; shares compounds with PPARg SRC-3 ag; biochemical SRC-2 recruitment by PPARgamma; activation, % at 8 µM; hit rate 52% among 790;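 also: 0% = vehicle alone and 100% = reference agonist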
PPARg SRC1 ag: human PPARgamma SRC-1 recruitment agonism, confirmation; shares compounds with PPARg SRC-3 ag; PPARgamma–SRC-1 coactivator recruitment biochemical assay; activation, % at 8 µM; hit rate 43% among 790; AID 1300; in the data active = activation above about 20%;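 also: 0% = vehicle wells and 100% = reference agonist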
PPARg SRC3 conf: confirmation of agonists of SRC-3 recruitment by human PPARgamma; shares compounds with PPARg SRC-3 ag; biochemical PPARgamma-SRC-3 coactivator recruitment, agonist mode; activation, % at 8 µM; hit rate 29% among 790; AID 1301; in the data active = activation above about 24%;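 also: 0% = vehicle wells and 100% = reference agonist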
Numbers without * were called inactive. Rule as the data show it, unless noted: active = activation above about 22%; inactive = the rest.

`Cc1ccc(CN2CCN(CC3CC4C=CC3C4)CC2)cc1` (stereo not given) gave PPARg SRC-3 ag -3, TR-FRET SRC-2 ct 1612, PPARg SRC2 recr 6 and PPARg SRC-1 ag -1.
Screening CC1CCCCC1NCC(=O)NCc1ccc(F)cc1 (stereo not given) returned PPARg SRC-3 ag 0, TR-FRET SRC-2 ct 1640, SRC1 TRFRET art 1623, SRC3 TRFRET art 1647, PPARg SRC2 recr 8 and PPARg SRC-1 ag 6.
For O=C(Nc1cccnc1)c1sc2cccc(F)c2c1Cl the results were PPARg SRC-3 ag 3, TR-FRET SRC-2 ct 1497, SRC1 TRFRET art 1937, SRC3 TRFRET art 1729, PPARg SRC2 recr 5 and PPARg SRC-1 ag 7.
CCOC(=O)c1cc(-c2ccc(N)cc2)sc1N was read as PPARg SRC-3 ag 16, TR-FRET SRC-2 ct 1795, PPARg SRC2 recr 28*, PPARg SRC-1 ag 16, PPARg SRC2 ag 11, PPARg SRC1 ag 8 and PPARg SRC3 conf 6.
Screening CCOC(=O)c1sc(=S)n(-c2ccccc2Cl)c1SC returned PPARg SRC-3 ag 31*, TR-FRET SRC-2 ct 1889, PPARg SRC2 recr 31*, PPARg SRC-1 ag 30*, PPARg SRC2 ag 40*, PPARg SRC1 ag 36* and PPARg SRC3 conf 29*.
`S=c1[nH]c(-c2ccccc2)cn1/N=C/c1ccc(Br)cc1` gave PPARg SRC-3 ag 26*, TR-FRET SRC-2 ct 1402, SRC1 TRFRET art 1927, SRC3 TRFRET art 1662, PPARg SRC2 recr 13, PPARg SRC-1 ag 30*, PPARg SRC2 ag 12, PPARg SRC1 ag 16 and PPARg SRC3 conf 15.
Screening CCOC(=O)c1c(NC(=O)CSc2nnc(-c3ccccc3)o2)sc(C(C)=O)c1C returned PPARg SRC-3 ag 20, TR-FRET SRC-2 ct 1725, PPARg SRC2 recr 11 and PPARg SRC-1 ag 12.
`Cc1onc(-c2ccccc2Cl)c1C(=O)Nc1ccc(F)c(F)c1` gave PPARg SRC-3 ag 18, TR-FRET SRC-2 ct 1401, PPARg SRC2 recr 1 and PPARg SRC-1 ag 1.
Screening CCN(CC)S(=O)(=O)c1ccc2oc(C(=O)Nc3ccc(OC)cc3OC)c(C)c2c1 returned PPARg SRC-3 ag -10, TR-FRET SRC-2 ct 1691, PPARg SRC2 recr 13, PPARg SRC-1 ag 19*, PPARg SRC2 ag 0, PPARg SRC1 ag 3 and PPARg SRC3 conf 2.
Screening Cc1c(C(=O)/C=C/c2cccs2)oc2ccc(F)cc12 returned PPARg SRC-3 ag 24, TR-FRET SRC-2 ct 2116*, PPARg SRC2 recr 14, PPARg SRC-1 ag 28*, PPARg SRC2 ag 11, PPARg SRC1 ag 9 and PPARg SRC3 conf 7.
`CN(C)/C=C(\c1cnc(Cl)s1)S(=O)(=O)c1ccccc1` gave PPARg SRC-3 ag -2, TR-FRET SRC-2 ct 1502, SRC1 TRFRET art 1563, SRC3 TRFRET art 1571, PPARg SRC2 recr 4 and PPARg SRC-1 ag 3.
For Cc1ccccc1-n1c(C)cc(/C=N/NC(=O)c2ccncc2)c1C the results were PPARg SRC-3 ag -6, TR-FRET SRC-2 ct 1379, PPARg SRC2 recr -6 and PPARg SRC-1 ag -4.
`Cc1cccc(Nc2nc(-c3ccccc3)c(C(=O)Nc3cccnc3)s2)c1` gave PPARg SRC-3 ag 27*, TR-FRET SRC-2 ct 2484*, SRC1 TRFRET art 3448*, SRC3 TRFRET art 3117*, PPARg SRC2 recr 38*, PPARg SRC-1 ag 29*, PPARg SRC2 ag 57*, PPARg SRC1 ag 44* and PPARg SRC3 conf 38*.
For CCN(CC)C(=O)c1ccc2c(c1[N+](=O)[O-])C(=O)c1ccccc1C2=O the results were PPARg SRC-3 ag -4, TR-FRET SRC-2 ct 1531, SRC1 TRFRET art 1606, SRC3 TRFRET art 1426, PPARg SRC2 recr -3 and PPARg SRC-1 ag 4.
O=C(O)c1ccccc1NS(=O)(=O)c1ccccc1C(F)(F)F was read as PPARg SRC-3 ag 3, TR-FRET SRC-2 ct 1535, PPARg SRC2 recr 1 and PPARg SRC-1 ag 2.
